# Records with an inconclusive call do not appear. Activity calls are given as the source filed them. Calls follow the shape of the dose curve; as a rule, active = well fitted inhibition curve with a large enough effect; inconclusive = small, poorly fitted or top-dose-only effect, or effect the other way; inactive = flat fitted curve, though single readings scatter.
# Target: Ubiquitin carboxyl-terminal hydrolase 2 (Homo sapiens) (UniProt O75604)
# Assay: Confirmation Assay for Inhibitors of Ubiquitin-specific Protease USP2a Using CHOP2 as the Reporter; also: nearly all actives have a fitted effect of over 55% in size;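 as to activity change, negative = inhibition: plate controls were DMSO wells for no effect and full inhibition by NEM control for full effect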
# Conditions: USP2 core, Ub-CHOP2 coupled reporter fluorescence; series mostly up to 38.3 µM; activity change, negative = inhibition: at the top concentration
# In short: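 USP2 core (10 nM final) was preincubated with compound for 30 min at RT in Tris-HCl pH 8.0, CaCl2, beta-mercaptoethanol, CHAPS. Ub-CHOP2 and reporter substrate (25 nM final each) were added, and fluorescence (Ex 485/Em 531 nm) was read after 60 min.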
# Potency is read from the fitted curve at half-maximal effect.
# Chain of Ubiquitin carboxyl-terminal hydrolase 2 (Homo sapiens) (O75604 whole entry, looked up): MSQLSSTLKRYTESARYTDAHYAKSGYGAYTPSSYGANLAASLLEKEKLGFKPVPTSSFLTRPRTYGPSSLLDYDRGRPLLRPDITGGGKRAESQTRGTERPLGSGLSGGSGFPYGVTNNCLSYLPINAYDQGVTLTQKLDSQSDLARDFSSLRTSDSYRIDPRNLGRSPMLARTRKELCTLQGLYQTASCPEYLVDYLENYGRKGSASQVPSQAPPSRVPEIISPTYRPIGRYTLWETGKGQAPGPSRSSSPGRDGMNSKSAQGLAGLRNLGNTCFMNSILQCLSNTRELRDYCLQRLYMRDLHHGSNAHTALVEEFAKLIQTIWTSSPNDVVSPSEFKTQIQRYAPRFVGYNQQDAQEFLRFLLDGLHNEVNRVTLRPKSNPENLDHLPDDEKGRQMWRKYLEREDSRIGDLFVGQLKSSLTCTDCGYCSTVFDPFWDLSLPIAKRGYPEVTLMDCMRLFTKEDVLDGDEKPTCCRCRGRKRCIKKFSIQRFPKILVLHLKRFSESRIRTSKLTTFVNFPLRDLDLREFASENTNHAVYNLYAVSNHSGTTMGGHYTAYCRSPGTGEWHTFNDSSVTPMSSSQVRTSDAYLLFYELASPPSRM
SMILES,"activity change, negative = inhibition",Potency
CCOC(=O)c1[nH]c2ccc(OC)cc2c1NC(=O)CCN1CCC(C)CC1,-3.28% (inactive),
C#CCOCCOCCOCCNc1nc(N2CCN(C(=O)CCCCCCCCCCNC(=O)[C@@H](CCC(=O)O)n3cc(CCCCCN)nn3)CC2)nc(N2CCN(C(=O)CCCCCCCCCCNC(=O)[C@H](CCCCN)n3cc(C[C@@H](C)CC)nn3)CC2)n1,,5.21 µM (active)
COc1ccc(OCC(=O)Nc2ccccc2OC)cc1,7.41% (inactive),
COc1cc(/C=C(/C(=O)c2cccs2)c2nc3ccccc3[nH]2)ccc1O,-6.77% (inactive),
O=C(O)CC1(CC(=O)Nc2ccc3ccccc3c2)CCCCC1,4.41% (inactive),
CCNC1=C(Cl)C(=O)c2ccccc2C1=O,1.23% (inactive),
CCCCC1NC(C(=O)O)CS1 (centres undefined),6.61% (inactive),
COc1ccc(CCN2C(=O)/C(=C\c3ccco3)SC2=S)cc1OC,-2.75% (inactive),
CN(c1ccccc1)S(=O)(=O)c1ccc(Cl)c(C(=O)NCCc2c[nH]c3ccccc23)c1,-0.219% (inactive),
COc1ccc(NC(=O)CSc2ncccc2C(=O)OC(C)C)cc1OC,1.81% (inactive),
Cc1n[nH]c(C)c1S(=O)(=O)N1CCCC(C(=O)Nc2nccs2)C1 (centres undefined),1.19% (inactive),
Cc1ccc(CNC(=O)CCNS(=O)(=O)c2ccc(C)cc2)cc1,-2.25% (inactive),
Cc1cccc(NC(=S)NCc2ccc3c(c2)cc(C)n3C)c1C,-1.59% (inactive),
CC(=O)COc1ccc2c(-c3ccccc3)cc(=O)oc2c1,7.04% (inactive),
COc1ccc(CCNC(=O)Cc2cc(=O)[nH]c(=O)[nH]2)cc1OC,1.29% (inactive),
COC(=O)c1[nH]c2ccccc2c1NC(=O)CN1CCCc2ccccc21,-0.131% (inactive),
Nc1ccc2nc(-c3ccc(N)c(Cl)c3)[nH]c2c1,-0.728% (inactive),
CCCCCCCCCCOC(=O)Cn1c(COc2ccc(Cl)cc2)[n+](C)c2ccccc21,,18.5 µM (active)
Cc1cc(NC(=O)c2cccc(S(=O)(=O)N(C)C)c2)n(-c2ccccn2)n1,-1.59% (inactive),
CCCCCCCC/C=C\CCCCCCCC(=O)NCCc1ccc(O)c(O)c1,-5.03% (inactive),

SMILES,"activity change, negative = inhibition",Potency
CCCn1c(N2CCN(Cc3cccc(C)c3)CC2)nc2c1c(=O)[nH]c(=O)n2C,-0.381% (inactive),
COc1ccccc1NC(=O)CSc1nc(O)cc(=O)n1-c1ccccc1OC,-2.53% (inactive),
CC(OC(=O)c1nsc(Cl)c1Cl)C(=O)NCc1ccco1 (centres undefined),-1.99% (inactive),
COc1ccc(N(C(=O)C(C)C)S(=O)(=O)c2ccc(Cl)cc2)cc1,0.439% (inactive),
COCc1cc(C)nc(OCC(=O)N/N=C\c2cc(C)n(-c3cccc(C(F)(F)F)c3)c2C)c1C#N,0.0262% (inactive),
Cc1c(NC(=O)C2CCCN2S(=O)(=O)c2ccc(Cl)cc2)c(=O)n(-c2ccccc2)n1C (centres undefined),7.2% (inactive),
O=C(NNC(=O)c1cc2ccccc2cc1O)Nc1ccccc1F,-0.819% (inactive),
CCOC(=O)c1c(-c2ccc(C)o2)csc1NC(=O)COC(=O)c1ccc(NC(N)=O)cc1,-4.42% (inactive),
C/C(=N/NC(=O)c1cc2ccccc2cc1O)C1C(=O)c2ccccc2C1=O,,5.85 µM (active)
N#Cc1cc(Sc2ccccn2)c(Sc2ccccn2)cc1C#N,-0.639% (inactive),
CC1(C)CC(=O)C=C(NCc2cccs2)C1,-0.275% (inactive),
COc1cc(OC)cc(-c2c(C#Cc3ccsc3)c3cc(-c4ccc(OC)c(OC)c4)ccc3n2C)c1,-2.57% (inactive),
COc1cc2c(C(=O)N3CCN(c4cccc(Cl)c4)CC3)cn(CC(C)C)c(=O)c2cc1OC,-2.06% (inactive),
CCc1cc2cccc(C)c2nc1SCC(=O)N1CCN(C(=O)c2ccco2)CC1,1.25% (inactive),
COc1ccccc1C(=O)n1nc(-c2cccnc2)nc1NCc1ccccc1,,5.85 µM (active)
COc1ccc(S(=O)(=O)N(C)CC(=O)Nc2cccc(C(C)=O)c2)cc1Cl,2.49% (inactive),
C#CCOCCOCCOCCNc1nc(N2CCN(C(=O)CCCCCCCCCCNC(=O)Cn3cc(CCCCCN)nn3)CC2)nc(N2CCN(C(=O)CCCCCCCCCCNC(=O)[C@H]([C@@H](C)CC)n3cc(CCCCCN)nn3)CC2)n1,,4.65 µM (active)
Clc1ccccc1-c1nnc2sc(-c3cccs3)nn12,-1.13% (inactive),
COCCn1nnnc1CN(CCc1ccccc1)Cc1cc2ccc(C)cc2[nH]c1=O,0.728% (inactive),

# Source: PubChem BioAssay AID493168 (National Center for Advancing Translational Sciences (NCATS), 2011)
